# Laboratory results as given in publication PMC7862700, “An all-to-all approach to the identification of sequence-specific readers for epigenetic DNA modifications on cytosine”.
# Experiments:
# Experiment in all cases: DAPPL (digital affinity profiling via proximity ligation, sequencing); 10 mM Tris-HCl pH 7.5, 50 mM NaCl, 1 mM DTT, 4% glycerol, room temperature, 30 min; GST-TFs on glutathione beads, 16-mer random dsDNA library, 0.1% formaldehyde crosslink after washing; high values mean tight binding
# FLI1 = target: T1, FLI1 (Homo sapiens, UniProt Q01543 1-452); conditions: protein: recombinant; tags: N-terminal GST; dsDNA, one strand shown
# T1 sequence: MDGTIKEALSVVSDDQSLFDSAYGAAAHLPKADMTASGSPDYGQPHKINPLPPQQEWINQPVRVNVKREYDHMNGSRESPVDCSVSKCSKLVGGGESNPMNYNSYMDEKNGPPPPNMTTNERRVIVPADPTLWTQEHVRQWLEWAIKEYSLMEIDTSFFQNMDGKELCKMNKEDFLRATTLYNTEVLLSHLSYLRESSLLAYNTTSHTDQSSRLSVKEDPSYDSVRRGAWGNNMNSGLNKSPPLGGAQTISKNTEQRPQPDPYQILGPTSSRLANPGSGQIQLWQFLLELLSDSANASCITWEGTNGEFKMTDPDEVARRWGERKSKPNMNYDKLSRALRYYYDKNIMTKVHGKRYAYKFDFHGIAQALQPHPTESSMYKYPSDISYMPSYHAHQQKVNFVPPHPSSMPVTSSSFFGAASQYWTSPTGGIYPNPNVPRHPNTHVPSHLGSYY
# How it was run: (§1)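 Pools of DNA-barcoded human transcription factors, expressed in yeast as GST fusions on glutathione beads and combined with a tag-only sample, were incubated with 200 nmole of a 16-mer random double-stranded DNA library. Incubation took 30 min at room temperature in Tris/NaCl/DTT/glycerol buffer and was followed by washing, 0.1% formaldehyde crosslinking, proximity ligation (BsaI/T4 ligase, 1 h, 37 °C), PCR amplification and sequencing on an Illumina NextSeq500. Binding signal is the ratio of a hexamer's read frequency for a factor to its frequency for the tag-only sample.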
# ELK1 = target: T2, ELK1 (Homo sapiens, UniProt P19419 1-428); conditions: protein: recombinant; tags: N-terminal GST; dsDNA, one strand shown
# T2 sequence: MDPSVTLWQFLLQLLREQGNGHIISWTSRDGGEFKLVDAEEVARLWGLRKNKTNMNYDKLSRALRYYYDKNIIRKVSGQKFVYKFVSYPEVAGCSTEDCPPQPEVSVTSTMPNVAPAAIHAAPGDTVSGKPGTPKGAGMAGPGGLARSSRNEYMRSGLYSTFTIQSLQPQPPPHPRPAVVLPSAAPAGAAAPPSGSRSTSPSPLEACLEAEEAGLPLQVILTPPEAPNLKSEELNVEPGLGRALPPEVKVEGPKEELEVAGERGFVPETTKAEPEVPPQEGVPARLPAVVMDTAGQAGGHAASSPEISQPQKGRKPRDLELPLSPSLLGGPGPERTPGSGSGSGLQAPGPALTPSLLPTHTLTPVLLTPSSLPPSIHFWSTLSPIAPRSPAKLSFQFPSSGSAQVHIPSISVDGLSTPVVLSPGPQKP
# How it was run: as §1
# GABPA = target: T3, GABPA (Homo sapiens, UniProt Q06546 1-454); conditions: protein: recombinant; tags: N-terminal GST; dsDNA, one strand shown
# T3 sequence: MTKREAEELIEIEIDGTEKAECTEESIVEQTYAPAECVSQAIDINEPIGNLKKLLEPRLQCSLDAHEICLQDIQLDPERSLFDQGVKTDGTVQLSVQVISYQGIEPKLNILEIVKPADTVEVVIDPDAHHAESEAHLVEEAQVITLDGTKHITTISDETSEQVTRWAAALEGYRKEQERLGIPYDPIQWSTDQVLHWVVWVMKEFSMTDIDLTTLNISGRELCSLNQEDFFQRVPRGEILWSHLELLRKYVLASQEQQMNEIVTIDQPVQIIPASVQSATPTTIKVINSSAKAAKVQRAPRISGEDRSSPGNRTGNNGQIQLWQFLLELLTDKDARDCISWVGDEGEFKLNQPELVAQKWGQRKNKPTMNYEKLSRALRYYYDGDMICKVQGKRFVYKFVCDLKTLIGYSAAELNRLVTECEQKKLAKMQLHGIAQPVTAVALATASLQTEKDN
# How it was run: as §1
# ERG = target: T4, ERG (Homo sapiens, UniProt P11308 1-479); conditions: protein: recombinant; tags: N-terminal GST; dsDNA, one strand shown
# T4 sequence: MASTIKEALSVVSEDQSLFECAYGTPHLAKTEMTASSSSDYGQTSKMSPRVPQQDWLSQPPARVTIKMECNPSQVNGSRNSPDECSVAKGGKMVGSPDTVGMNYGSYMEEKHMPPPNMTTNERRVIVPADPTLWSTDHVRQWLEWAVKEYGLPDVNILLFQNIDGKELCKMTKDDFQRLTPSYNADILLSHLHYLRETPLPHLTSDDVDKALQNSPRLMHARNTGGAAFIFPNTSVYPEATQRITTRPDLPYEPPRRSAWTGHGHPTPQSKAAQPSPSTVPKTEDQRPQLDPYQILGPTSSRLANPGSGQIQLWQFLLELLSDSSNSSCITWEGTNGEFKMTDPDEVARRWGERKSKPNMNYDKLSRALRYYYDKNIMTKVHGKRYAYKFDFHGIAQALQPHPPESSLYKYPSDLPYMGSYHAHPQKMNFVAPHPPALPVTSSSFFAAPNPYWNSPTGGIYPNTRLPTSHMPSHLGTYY
# How it was run: as §1
# ELF1 = ELF1 (Homo sapiens, UniProt P32519 1-619); conditions: protein: recombinant; tags: N-terminal GST; dsDNA, one strand shown
# How it was run: as §1
# EHF = target: T5, EHF (Homo sapiens, UniProt Q9NZC4 1-300); conditions: protein: recombinant; tags: N-terminal GST; dsDNA, one strand shown
# T5 sequence: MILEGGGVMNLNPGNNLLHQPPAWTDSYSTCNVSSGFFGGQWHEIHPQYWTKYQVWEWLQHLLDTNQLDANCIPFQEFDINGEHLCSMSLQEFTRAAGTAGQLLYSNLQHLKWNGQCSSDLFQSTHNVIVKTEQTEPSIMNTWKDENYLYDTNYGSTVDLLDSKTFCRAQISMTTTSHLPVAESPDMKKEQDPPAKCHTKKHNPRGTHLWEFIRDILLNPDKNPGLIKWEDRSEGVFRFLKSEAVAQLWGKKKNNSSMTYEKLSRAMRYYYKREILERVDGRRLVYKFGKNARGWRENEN
# How it was run: as §1
# SPI1 = SPI1 (Homo sapiens, UniProt P17947 1-270); conditions: protein: recombinant; tags: N-terminal GST; dsDNA, one strand shown
# How it was run: as §1
# SPIB = SPIB (Homo sapiens, UniProt Q01892 1-262); conditions: protein: recombinant; tags: N-terminal GST; dsDNA, one strand shown
# How it was run: as §1
# ELK3 = target: T6, ELK3 (Homo sapiens, UniProt P41970 1-407); conditions: protein: recombinant; tags: N-terminal GST; dsDNA, one strand shown
# T6 sequence: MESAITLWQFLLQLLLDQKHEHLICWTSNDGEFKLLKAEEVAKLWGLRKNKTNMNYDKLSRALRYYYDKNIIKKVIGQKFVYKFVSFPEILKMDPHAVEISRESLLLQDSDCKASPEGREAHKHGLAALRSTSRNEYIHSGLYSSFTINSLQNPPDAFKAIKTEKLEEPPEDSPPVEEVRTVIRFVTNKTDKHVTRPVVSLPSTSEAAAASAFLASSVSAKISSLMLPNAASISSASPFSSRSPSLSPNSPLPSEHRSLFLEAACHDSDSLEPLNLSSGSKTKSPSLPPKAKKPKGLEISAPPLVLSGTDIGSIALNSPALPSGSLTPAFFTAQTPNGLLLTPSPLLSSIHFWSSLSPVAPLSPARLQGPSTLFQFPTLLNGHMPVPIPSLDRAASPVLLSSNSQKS
# How it was run: as §1
# FEV = target: T7, FEV (Homo sapiens, UniProt Q99581 1-238); conditions: protein: recombinant; tags: N-terminal GST; dsDNA, one strand shown
# T7 sequence: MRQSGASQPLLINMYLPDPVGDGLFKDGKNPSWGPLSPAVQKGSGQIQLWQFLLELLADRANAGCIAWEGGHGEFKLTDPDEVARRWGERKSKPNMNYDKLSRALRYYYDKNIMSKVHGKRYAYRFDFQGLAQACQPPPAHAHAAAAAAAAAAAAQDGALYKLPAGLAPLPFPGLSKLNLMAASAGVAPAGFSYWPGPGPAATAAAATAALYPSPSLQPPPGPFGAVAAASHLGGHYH
# How it was run: as §1
# ETV5 = ETV5 (Homo sapiens, UniProt P41161 1-510); conditions: protein: recombinant; tags: N-terminal GST; dsDNA, one strand shown
# How it was run: as §1
# HSF1 = HSF1 (Homo sapiens, UniProt Q00613 1-529); conditions: protein: recombinant; tags: N-terminal GST; chain copies: 3; dsDNA, one strand shown
# How it was run: as §1
# SPIC = target: T8, SPIC (Homo sapiens, UniProt Q8N5J4 1-248); conditions: protein: recombinant; tags: N-terminal GST; dsDNA, one strand shown
# T8 sequence: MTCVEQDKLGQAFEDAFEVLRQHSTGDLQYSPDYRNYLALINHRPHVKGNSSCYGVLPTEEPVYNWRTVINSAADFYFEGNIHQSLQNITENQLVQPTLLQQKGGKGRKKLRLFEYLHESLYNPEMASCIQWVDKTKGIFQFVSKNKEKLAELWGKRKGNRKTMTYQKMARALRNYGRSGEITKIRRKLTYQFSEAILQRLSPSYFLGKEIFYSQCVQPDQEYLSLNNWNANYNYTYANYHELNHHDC
# How it was run: as §1
# ELF4 = ELF4 (Homo sapiens, UniProt Q99607 1-663); conditions: protein: recombinant; tags: N-terminal GST; dsDNA, one strand shown
# How it was run: as §1
# ELK4 = target: T9, ELK4 (Homo sapiens, UniProt P28324-2 1-405); conditions: protein: recombinant; tags: N-terminal GST; dsDNA, one strand shown
# T9 sequence: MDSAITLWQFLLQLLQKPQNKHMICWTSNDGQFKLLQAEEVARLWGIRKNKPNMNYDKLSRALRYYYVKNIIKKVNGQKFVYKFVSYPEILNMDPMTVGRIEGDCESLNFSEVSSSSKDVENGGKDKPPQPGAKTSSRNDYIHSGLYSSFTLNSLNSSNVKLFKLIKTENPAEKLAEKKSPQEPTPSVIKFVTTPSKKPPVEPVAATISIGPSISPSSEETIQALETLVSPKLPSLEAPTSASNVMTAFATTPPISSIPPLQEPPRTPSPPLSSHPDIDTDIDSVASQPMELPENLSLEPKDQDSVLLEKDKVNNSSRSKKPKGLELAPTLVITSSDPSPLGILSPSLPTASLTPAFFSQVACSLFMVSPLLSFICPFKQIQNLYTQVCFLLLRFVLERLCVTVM
# How it was run: as §1
# ETV2 = target: T10, ETV2 (Homo sapiens, UniProt O00321 1-342); conditions: protein: recombinant; tags: N-terminal GST; dsDNA, one strand shown
# T10 sequence: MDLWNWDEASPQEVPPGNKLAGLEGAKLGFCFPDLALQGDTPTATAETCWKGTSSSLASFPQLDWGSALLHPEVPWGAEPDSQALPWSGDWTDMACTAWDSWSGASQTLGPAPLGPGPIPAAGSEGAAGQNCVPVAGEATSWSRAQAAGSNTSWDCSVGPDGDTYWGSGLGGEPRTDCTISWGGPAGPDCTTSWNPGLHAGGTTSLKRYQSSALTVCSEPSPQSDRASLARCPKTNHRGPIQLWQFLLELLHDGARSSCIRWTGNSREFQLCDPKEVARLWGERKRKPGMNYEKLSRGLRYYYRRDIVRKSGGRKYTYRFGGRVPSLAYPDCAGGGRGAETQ
# How it was run: as §1
# ELF3 = target: T11, ELF3 (Homo sapiens, UniProt P78545 1-371); conditions: protein: recombinant; tags: N-terminal GST; dsDNA, one strand shown
# T11 sequence: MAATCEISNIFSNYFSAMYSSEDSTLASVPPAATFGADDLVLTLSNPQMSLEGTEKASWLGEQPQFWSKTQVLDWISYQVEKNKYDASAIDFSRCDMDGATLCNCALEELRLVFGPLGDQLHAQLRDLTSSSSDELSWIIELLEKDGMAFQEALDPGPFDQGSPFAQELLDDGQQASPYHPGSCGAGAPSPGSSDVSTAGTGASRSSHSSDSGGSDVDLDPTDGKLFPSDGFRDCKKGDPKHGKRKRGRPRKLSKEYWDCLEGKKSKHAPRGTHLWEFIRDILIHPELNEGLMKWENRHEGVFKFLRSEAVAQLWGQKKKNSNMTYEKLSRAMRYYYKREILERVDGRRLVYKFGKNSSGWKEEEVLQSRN
# How it was run: as §1
# CRX = CRX (Homo sapiens, UniProt O43186 1-299); conditions: protein: recombinant; tags: N-terminal GST; dsDNA, one strand shown
# How it was run: as §1
# ETV1 = ETV1 (Homo sapiens, UniProt P50549 1-477); conditions: protein: recombinant; tags: N-terminal GST; dsDNA, one strand shown
# How it was run: as §1
# Sequence of ETV5 (P41161 whole entry): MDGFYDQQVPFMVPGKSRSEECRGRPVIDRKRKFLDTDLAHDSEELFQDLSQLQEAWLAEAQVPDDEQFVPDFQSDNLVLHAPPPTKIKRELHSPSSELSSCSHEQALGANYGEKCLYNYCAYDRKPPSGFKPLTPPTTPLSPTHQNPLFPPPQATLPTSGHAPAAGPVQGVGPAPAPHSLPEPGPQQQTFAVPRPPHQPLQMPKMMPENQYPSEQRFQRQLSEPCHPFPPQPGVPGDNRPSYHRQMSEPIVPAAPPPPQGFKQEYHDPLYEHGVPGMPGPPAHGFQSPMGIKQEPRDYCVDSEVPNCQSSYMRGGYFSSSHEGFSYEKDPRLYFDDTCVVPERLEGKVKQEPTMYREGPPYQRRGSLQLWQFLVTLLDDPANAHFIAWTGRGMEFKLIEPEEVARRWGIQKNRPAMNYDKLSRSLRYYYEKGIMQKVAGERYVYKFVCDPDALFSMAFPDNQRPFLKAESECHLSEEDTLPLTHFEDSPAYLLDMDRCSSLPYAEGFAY
# Sequence of CRX (O43186 whole entry): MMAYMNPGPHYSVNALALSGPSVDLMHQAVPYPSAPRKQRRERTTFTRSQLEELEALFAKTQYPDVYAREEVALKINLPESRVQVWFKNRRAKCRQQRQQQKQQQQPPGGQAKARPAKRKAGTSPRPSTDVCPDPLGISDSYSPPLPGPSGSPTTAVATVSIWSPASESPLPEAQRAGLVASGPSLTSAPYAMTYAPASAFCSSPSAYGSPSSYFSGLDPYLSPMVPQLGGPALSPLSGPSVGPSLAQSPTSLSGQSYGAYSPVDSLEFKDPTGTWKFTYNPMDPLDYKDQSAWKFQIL
# Sequence of ELF4 (Q99607 whole entry): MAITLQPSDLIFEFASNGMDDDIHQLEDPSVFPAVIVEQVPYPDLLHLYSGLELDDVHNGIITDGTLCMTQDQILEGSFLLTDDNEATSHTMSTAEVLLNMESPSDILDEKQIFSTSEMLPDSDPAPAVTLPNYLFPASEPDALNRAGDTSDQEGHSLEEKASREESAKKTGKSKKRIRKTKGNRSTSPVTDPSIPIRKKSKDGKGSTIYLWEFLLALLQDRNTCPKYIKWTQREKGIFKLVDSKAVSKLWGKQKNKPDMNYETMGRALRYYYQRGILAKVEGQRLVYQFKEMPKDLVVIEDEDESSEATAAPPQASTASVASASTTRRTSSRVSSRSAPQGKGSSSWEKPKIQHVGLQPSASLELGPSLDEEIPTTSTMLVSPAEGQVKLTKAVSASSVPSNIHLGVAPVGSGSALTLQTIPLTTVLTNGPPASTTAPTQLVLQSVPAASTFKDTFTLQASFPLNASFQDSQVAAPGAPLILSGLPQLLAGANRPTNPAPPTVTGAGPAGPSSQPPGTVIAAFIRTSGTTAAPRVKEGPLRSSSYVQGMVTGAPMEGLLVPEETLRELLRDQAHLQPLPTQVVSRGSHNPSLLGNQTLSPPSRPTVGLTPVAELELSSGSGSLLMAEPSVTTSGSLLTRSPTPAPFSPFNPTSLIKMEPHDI
# Sequence of ELF1 (P32519 whole entry): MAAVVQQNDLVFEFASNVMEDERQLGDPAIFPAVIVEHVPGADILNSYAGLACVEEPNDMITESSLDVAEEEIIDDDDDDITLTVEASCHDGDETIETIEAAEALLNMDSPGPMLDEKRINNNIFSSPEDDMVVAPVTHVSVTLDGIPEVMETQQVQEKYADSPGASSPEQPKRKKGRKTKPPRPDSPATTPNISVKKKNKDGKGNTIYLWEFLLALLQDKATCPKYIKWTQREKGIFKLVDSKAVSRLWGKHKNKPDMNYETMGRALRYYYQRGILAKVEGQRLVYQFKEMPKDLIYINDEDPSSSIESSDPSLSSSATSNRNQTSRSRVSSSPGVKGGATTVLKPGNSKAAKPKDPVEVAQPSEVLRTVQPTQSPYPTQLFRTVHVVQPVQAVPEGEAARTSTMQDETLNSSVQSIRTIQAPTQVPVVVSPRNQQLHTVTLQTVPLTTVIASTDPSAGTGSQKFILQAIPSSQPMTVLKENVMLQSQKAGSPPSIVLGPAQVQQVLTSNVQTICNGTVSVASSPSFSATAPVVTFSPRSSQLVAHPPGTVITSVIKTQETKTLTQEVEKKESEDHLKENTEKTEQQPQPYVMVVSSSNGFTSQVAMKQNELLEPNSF
# Sequence of HSF1 (Q00613 whole entry): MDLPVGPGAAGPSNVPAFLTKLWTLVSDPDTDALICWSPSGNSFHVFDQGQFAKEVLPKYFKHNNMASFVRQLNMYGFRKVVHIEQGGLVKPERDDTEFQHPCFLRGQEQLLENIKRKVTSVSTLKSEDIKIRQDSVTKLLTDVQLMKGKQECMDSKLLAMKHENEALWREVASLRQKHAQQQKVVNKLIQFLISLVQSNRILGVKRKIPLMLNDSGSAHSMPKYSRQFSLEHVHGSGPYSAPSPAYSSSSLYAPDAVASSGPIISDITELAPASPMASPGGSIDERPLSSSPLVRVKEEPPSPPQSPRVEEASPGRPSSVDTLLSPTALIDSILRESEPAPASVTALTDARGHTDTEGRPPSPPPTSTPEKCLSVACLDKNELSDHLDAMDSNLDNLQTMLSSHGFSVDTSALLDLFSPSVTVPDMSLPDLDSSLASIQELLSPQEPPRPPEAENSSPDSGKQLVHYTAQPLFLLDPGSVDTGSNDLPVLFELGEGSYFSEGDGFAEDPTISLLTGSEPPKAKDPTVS
# Sequence of SPIB (Q01892 whole entry): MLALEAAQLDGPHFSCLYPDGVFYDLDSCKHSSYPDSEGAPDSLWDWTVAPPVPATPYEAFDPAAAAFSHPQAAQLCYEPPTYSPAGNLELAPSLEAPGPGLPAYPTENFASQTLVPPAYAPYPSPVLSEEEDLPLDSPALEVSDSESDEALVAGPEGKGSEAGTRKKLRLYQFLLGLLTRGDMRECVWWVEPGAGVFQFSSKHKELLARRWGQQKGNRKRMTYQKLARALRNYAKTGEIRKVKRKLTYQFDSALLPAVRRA
# Sequence of ETV1 (P50549 whole entry): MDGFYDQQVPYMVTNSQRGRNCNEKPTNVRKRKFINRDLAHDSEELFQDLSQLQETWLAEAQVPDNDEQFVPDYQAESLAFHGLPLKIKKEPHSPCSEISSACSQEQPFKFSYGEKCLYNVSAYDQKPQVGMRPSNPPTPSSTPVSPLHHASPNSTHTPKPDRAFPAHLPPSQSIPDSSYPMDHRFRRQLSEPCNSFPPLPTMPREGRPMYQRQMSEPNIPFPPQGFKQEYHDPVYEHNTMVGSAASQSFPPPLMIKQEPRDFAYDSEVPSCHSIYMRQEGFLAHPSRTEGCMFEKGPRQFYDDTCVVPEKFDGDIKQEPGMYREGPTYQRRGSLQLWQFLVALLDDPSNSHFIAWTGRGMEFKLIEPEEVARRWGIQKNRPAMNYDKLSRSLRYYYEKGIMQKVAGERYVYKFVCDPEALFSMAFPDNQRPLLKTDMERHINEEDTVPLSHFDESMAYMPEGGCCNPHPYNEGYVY
sequence,measurement,setting,value
CCTTGA,binding signal,FLI1,"1.26 fold enrichment (6-mer frequency, TF over GST control)"
same,binding signal,ELK1,"1.26 fold enrichment (6-mer frequency, TF over GST control)"
same,binding signal,GABPA,"1.24 fold enrichment (6-mer frequency, TF over GST control)"
same,binding signal,ERG,"1.27 fold enrichment (6-mer frequency, TF over GST control)"
same,binding signal,ELF1,"1.25 fold enrichment (6-mer frequency, TF over GST control)"
same,binding signal,EHF,"1.23 fold enrichment (6-mer frequency, TF over GST control)"
same,binding signal,SPI1,"1.17 fold enrichment (6-mer frequency, TF over GST control)"
same,binding signal,SPIB,"1.24 fold enrichment (6-mer frequency, TF over GST control)"
same,binding signal,ELK3,"1.4 fold enrichment (6-mer frequency, TF over GST control)"
same,binding signal,FEV,"1.19 fold enrichment (6-mer frequency, TF over GST control)"
same,binding signal,ETV5,"1.25 fold enrichment (6-mer frequency, TF over GST control)"
same,binding signal,HSF1,"1.07 fold enrichment (6-mer frequency, TF over GST control)"
same,binding signal,SPIC,"1.27 fold enrichment (6-mer frequency, TF over GST control)"
same,binding signal,ELF4,"1.22 fold enrichment (6-mer frequency, TF over GST control)"
same,binding signal,ELK4,"1.22 fold enrichment (6-mer frequency, TF over GST control)"
same,binding signal,ETV2,"1.11 fold enrichment (6-mer frequency, TF over GST control)"
same,binding signal,ELF3,"1.26 fold enrichment (6-mer frequency, TF over GST control)"
same,binding signal,CRX,"1.16 fold enrichment (6-mer frequency, TF over GST control)"
same,binding signal,ETV1,"1.17 fold enrichment (6-mer frequency, TF over GST control)"
